# Screens from PubChem.
# An excerpt weighted towards active compounds, which were near 11% of everything screened.
# HCV inhibitor – qHTS Assay for Inhibitors of Hepatitis C Virus (HCV); Huh7.5.1 HCVcc-Cre infection, luciferase reporter, 44 h; Potency, µM (doses to about 41.8 µM), hits mostly inhibitors; 340,000 tested, 3.4% active; AID 651820, 2012
#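 Antiviral activity was scored by luciferase reporter output from cells infected with HCVcc-Cre (~0.5 moi) in presence of compound, 44 h infection period, cells seeded 1,000/well 4 h prior.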
# AmpC inh no detg – qHTS Inhibitors of AmpC Beta-Lactamase (assay without detergent); P00811; AmpC nitrocefin hydrolysis, absorbance 480 nm, 0.0001% Triton; Potency, µM (series often up to 57.1 µM), most hits filed as inhibitors; 330,000 tested, 0.52% active; note: nearly all actives have a fitted effect of over 20% in size
# Target sequence (P00811 whole entry, looked up): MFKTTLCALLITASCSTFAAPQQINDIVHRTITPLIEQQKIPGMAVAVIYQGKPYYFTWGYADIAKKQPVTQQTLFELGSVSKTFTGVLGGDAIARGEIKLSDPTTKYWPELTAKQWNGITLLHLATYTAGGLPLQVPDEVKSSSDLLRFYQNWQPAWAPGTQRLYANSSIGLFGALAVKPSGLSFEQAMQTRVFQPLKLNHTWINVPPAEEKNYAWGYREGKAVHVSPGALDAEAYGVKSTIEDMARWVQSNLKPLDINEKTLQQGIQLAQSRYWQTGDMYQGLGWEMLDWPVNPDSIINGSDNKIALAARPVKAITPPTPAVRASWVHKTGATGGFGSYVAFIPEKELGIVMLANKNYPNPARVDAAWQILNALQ
#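 20 mM phosphate pH 7.0 + 0.01% (detergent screen) or 0.0001% Triton X-100; 5.3 nM AmpC reagent; cpd preinc 15 min RT; nitrocefin (800 uM stock) to start; A480 q20 s × 4 min; Activity was normalised to no-enzyme and no-compound control wells.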
# AmpC detergent – qHTS Inhibitors of AmpC Beta-Lactamase (assay with detergent); AID 485294, 2010; P00811; 370,000 tested, 0.041% active; AmpC hydrolysis of nitrocefin, absorbance 480 nm, 0.01% Triton; Potency, µM (top dose mostly 114 µM), actives largely listed as inhibitors; note: nearly all actives have a fitted effect of over 25% in size
#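 AmpC (5.3 nM in the dispensed reagent) in 20 mM phosphate pH 7.0 with 0.01% (detergent screen) or 0.0001% Triton X-100 was preincubated with compounds for 15 min at room temperature. Nitrocefin was then added from an 800 uM solution, and hydrolysis was followed at 480 nm.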
# Pf growth 96h – Primary qHTS for delayed death inhibitors of the malarial parasite plastid, 96 hour incubation | P. falciparum luciferase reporter growth, 96 h | Potency, µM (doses to about 28.7 µM), actives largely listed as inhibitors | 320,000 tested, 6.9% active | AID 504834, 2011
#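 P. falciparum expressing integrated firefly luciferase grown in erythrocytes (2% hematocrit, 0.05% parasitemia final) with compounds for 96 hours at 37 C, 5% CO2. Growth inhibition read as loss of luminescence after adding luciferase detection reagent.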
# AMA1-RON2 inh – qHTS for Inhibitors of AMA1-RON; Towards Development of Antimalarial Drug Lead: Primary Screen | Plasmodium falciparum AMA1 (3D7) - RON2 peptide interaction | AID 720542, 2013 | Potency, µM (series often up to 58.2 µM), actives largely listed as inhibitors | AlphaScreen AMA1-biotinylated RON2 peptide binding | 360,000 tested, 0.2% active; note: nearly all actives have a fitted effect of over 45% in size
#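 AMA1 (3D7) with his tag at 25 nM final met compounds first, then biotinylated RON2 peptide at 25 nM; detection used donor plus acceptor beads, 10 µg/mL apiece, read by AlphaScreen after 30 min at room temperature.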
# Pf growth 48h – Primary qHTS for delayed death inhibitors of the malarial parasite plastid, 48 hour incubation; P. falciparum luciferase growth in erythrocytes, 48 h; 310,000 tested, 5.9% active; AID 504832, 2011; Potency, µM (series often up to 28.7 µM), usual class: inhibitors
#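 Firefly luciferase activity from engineered P. falciparum reports growth; inhibitors lower the luminescent signal. Cultures contained 2% hematocrit erythrocytes at 0.1% final parasitemia.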
# Numbers stand for hits; . = inactive; ? = inconclusive; / = not tested or not shown; [ ] = remark or other dose. Calls come from the whole dose curve; as a rule, active = well fitted curve in the direction sought with a large enough effect; inconclusive = small, poorly fitted or top-dose-only effect, or another doubt; inactive = no such curve, though single readings can be large; an effect the other way counts as inactive or inconclusive.
SMILES,HCV inhibitor,AmpC inh no detg,AmpC detergent,Pf growth 96h,AMA1-RON2 inh,Pf growth 48h
CC1(C)CC(=O)C2=C(C1)N=C1c3ccccc3C(=O)C1C2c1ccc(Cl)cc1 (stereo not drawn),12.6µM,.,.,?,.,?
Cc1ccc(-c2cc(C(F)F)nc(N3CCOCC3)n2)cc1,5.6µM,.,.,?,.,?
CCOc1ccc(C(=O)Nc2cc(S(=O)(=O)Nc3ccccc3Cl)ccc2N2CCOCC2)cc1,?,.,.,2.6µM,.,?
Cc1cc(C(=O)NCCc2ccc(Cl)cc2)c2c(C)nn(-c3ccccc3)c2n1,/,/,.,/,/,/
COc1ccc(CN(C)C(=O)C2CC(=O)N(c3ccc4c(c3)OCCO4)C2)c(OC)c1 (stereo not drawn),?,.,.,6.6µM,.,?
CCC1CCCCN1C(=O)c1ccc(OC2CCN(Cc3ccccn3)CC2)cc1 (stereo not drawn),.,.,.,.,.,.
CCCCc1nc(N2CCN(C(=O)c3ccco3)CC2)c(C#N)c2c1CCCC2,14µM,.,.,?,.,9.3µM
COc1ccc(OCC(O)CN(CCO)CC(O)Cn2ccc3ccccc32)cc1 (stereo not drawn),?,.,.,.,.,?
COc1ccc(CCNC(=O)CCS(=O)(=O)c2cc3c(cc2Cl)NC(=O)CO3)cc1OC,/,/,.,/,/,/
CCOC(=O)c1cc(-c2cccnc2)nn1-c1ccccn1,.,.,.,?,.,?
CC[n+]1c(C)sc2sc3ccccc3c21,/,.,?,?,/,1.9µM
Cc1cc(C)cc(NC(=O)Nc2c[nH]c(=O)[nH]c2=O)c1,/,/,.,/,/,/
COc1ccc(OC)c(CNC(=O)C(C)n2c(C)c3cnn(-c4ccccc4)c(=O)c3c2C)c1 (stereo not drawn),/,/,.,/,/,/
COCCCNC(=O)C1CCCN(S(=O)(=O)c2ccc3c(c2)oc(=O)n3C)C1 (stereo not drawn),/,/,.,/,/,/
CCOc1ccccc1N1Cc2cc(C)c(C)cc2C1,?,.,?,?,.,13.1µM
O=C(NCc1ccco1)C1CCN(S(=O)(=O)c2ccccc2C(F)(F)F)CC1,.,.,.,?,.,10.4µM
COc1ccccc1NC(=O)C1CCN(S(=O)(=O)c2ccc3[nH]c4c(c3c2)CCCCC4)CC1,/,/,.,/,/,/
CC(C)N(C(=O)[C@H]1C[C@H](CC(=O)NCC23CC4CC(CC(C4)C2)C3)C(=O)N2CCc3c([nH]c4ccc(Cl)cc34)[C@]12C)C(C)C,15.8µM,.,/,/,.,/
COc1ccc(NC(=O)CCl)cn1,/,.,.,10.4µM,/,8.28µM
CC(=O)N1CCN(c2ccc(NC(=O)c3ccc(N4CCCC4)c([N+](=O)[O-])c3)cc2Cl)CC1,10µM,.,.,?,.,11.7µM
CCC1CCCCN1CCCNC(=O)c1ccc2c(c1)N(Cc1cccc(C)c1)C(=O)c1ccccc1S2(=O)=O (stereo not drawn),/,/,.,/,/,/
COc1ccc(-c2cc(C(F)F)nc(-n3nc(C)cc3C)n2)cc1,?,.,.,?,?,8.3µM
CCOc1ccccc1Nc1nc(-c2sc(NC(=O)c3cccc(Cl)c3)nc2C)cs1,.,.,.,4.65µM,.,6.57µM
CCSc1ncc(Cl)c(C(=O)N(Cc2ccc(C(C)(C)C)cc2)C2CCS(=O)(=O)C2)n1 (stereo not drawn),/,/,.,/,/,/
COc1ccc(/C=C(\NC(=O)c2ccccc2)C(=O)N2CCC(C)CC2)cc1,.,.,.,.,.,13µM
COc1ccccc1NS(=O)(=O)c1cccc(C(=O)N/N=C/c2ccc([N+](=O)[O-])o2)c1,11µM,.,.,1.7µM,.,1.9µM
CNCCc1c[nH]c2ccc(O)cc12,3.2µM,/,/,/,?,/
